Assay results published in ChEMBL document CHEMBL1961873, “Compounds: GSK PKIS; Assays: Nanosyn kinase panel” (2012).

What was measured:
[1] = biological target: T1, Tyrosine-protein kinase ITK/TSK (Homo sapiens) (UniProt Q08881); details: at 1 µM;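 also: values are mean percent inhibition of ITK from the GSK PKIS screen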
T1 sequence (whole entry): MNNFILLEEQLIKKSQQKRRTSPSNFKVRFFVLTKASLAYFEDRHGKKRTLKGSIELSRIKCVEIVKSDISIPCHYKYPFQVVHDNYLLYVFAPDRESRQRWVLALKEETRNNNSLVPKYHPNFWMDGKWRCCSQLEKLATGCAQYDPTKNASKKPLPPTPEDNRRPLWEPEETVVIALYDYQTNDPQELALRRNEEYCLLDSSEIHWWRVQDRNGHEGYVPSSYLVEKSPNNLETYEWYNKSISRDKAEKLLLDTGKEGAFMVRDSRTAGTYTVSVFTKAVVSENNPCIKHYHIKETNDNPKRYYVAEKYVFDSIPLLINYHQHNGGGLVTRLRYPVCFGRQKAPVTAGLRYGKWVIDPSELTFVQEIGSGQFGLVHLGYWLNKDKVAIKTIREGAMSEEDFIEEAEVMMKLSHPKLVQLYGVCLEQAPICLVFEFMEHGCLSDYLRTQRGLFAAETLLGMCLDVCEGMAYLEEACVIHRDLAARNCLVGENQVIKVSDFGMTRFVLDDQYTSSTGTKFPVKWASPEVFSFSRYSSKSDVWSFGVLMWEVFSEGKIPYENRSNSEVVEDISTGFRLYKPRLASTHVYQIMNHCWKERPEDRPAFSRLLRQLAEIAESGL

[2] = biological target: Tyrosine-protein kinase JAK1 (Homo sapiens) (UniProt P23458); details: at 0.1 µM
[3] = biological target: Tyrosine-protein kinase JAK1 (Homo sapiens) (UniProt P23458); details: at 1 µM
[4] = biological target: Tyrosine-protein kinase JAK2 (Homo sapiens) (UniProt O60674); details: at 0.1 µM
[5] = biological target: Tyrosine-protein kinase JAK2 (Homo sapiens) (UniProt O60674); details: at 1 µM
[6] = biological target: T2, Tyrosine-protein kinase JAK3 (Homo sapiens) (UniProt P52333); details: at 0.1 µM
T2 sequence (whole entry): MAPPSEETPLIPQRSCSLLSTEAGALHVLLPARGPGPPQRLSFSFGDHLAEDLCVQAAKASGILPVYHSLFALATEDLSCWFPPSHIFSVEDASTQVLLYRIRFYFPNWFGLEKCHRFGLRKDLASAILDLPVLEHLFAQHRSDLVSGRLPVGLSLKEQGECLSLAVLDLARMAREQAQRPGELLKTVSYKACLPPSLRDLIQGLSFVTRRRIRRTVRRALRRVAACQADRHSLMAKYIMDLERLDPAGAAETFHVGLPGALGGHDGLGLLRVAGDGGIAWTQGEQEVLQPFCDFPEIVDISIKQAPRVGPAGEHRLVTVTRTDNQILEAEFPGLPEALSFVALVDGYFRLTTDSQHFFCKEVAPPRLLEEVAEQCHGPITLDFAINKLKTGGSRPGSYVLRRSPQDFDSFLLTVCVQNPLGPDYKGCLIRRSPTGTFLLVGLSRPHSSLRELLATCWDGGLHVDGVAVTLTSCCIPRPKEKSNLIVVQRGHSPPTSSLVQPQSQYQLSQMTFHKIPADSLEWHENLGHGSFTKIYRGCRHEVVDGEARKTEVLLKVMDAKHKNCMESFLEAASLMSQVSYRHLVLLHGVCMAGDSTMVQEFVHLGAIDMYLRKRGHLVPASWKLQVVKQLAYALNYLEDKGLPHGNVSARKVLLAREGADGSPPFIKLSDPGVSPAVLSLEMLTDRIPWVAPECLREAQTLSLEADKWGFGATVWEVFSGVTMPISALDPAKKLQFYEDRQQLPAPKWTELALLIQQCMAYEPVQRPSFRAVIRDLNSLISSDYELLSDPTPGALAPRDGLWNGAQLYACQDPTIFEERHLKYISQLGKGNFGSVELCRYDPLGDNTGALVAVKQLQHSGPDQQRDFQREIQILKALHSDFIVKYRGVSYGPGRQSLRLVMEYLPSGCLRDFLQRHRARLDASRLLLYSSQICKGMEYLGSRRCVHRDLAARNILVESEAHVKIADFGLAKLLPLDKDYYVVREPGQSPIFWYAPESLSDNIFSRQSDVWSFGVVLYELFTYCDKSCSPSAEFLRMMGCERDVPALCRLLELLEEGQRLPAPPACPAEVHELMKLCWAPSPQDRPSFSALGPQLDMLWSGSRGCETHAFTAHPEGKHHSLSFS

[7] = biological target: T2, Tyrosine-protein kinase JAK3 (Homo sapiens); details: at 1 µM
[8] = biological target: Vascular endothelial growth factor receptor 2 (Homo sapiens) (UniProt P35968); details: at 0.1 µM
[9] = biological target: Vascular endothelial growth factor receptor 2 (Homo sapiens) (UniProt P35968); details: at 1 µM
[10] = biological target: Mast/stem cell growth factor receptor Kit (Homo sapiens) (UniProt P10721); details: at 0.1 µM
[11] = biological target: Mast/stem cell growth factor receptor Kit (Homo sapiens) (UniProt P10721); details: at 1 µM
[12] = tested on: Mast/stem cell growth factor receptor Kit (Homo sapiens), P10721 [D816V]; details: at 0.1 µM
[13] = tested on: Mast/stem cell growth factor receptor Kit (Homo sapiens), P10721 [D816V]; details: at 1 µM
[14] = tested on: Mast/stem cell growth factor receptor Kit (Homo sapiens), P10721 [T670I]; details: at 0.1 µM
[15] = tested on: Mast/stem cell growth factor receptor Kit (Homo sapiens), P10721 [T670I]; details: at 1 µM
[16] = tested on: Mast/stem cell growth factor receptor Kit (Homo sapiens), P10721 [V560G]; details: at 0.1 µM
[17] = tested on: Mast/stem cell growth factor receptor Kit (Homo sapiens), P10721 [V560G]; details: at 1 µM
[18] = biological target: Tyrosine-protein kinase Lck (Homo sapiens) (UniProt P06239); details: at 0.1 µM
[19] = biological target: Tyrosine-protein kinase Lck (Homo sapiens) (UniProt P06239); details: at 1 µM
[20] = biological target: Leukocyte tyrosine kinase receptor (Homo sapiens) (UniProt P29376); details: at 0.1 µM
Leukocyte tyrosine kinase receptor (Homo sapiens), sequence (P29376 whole entry): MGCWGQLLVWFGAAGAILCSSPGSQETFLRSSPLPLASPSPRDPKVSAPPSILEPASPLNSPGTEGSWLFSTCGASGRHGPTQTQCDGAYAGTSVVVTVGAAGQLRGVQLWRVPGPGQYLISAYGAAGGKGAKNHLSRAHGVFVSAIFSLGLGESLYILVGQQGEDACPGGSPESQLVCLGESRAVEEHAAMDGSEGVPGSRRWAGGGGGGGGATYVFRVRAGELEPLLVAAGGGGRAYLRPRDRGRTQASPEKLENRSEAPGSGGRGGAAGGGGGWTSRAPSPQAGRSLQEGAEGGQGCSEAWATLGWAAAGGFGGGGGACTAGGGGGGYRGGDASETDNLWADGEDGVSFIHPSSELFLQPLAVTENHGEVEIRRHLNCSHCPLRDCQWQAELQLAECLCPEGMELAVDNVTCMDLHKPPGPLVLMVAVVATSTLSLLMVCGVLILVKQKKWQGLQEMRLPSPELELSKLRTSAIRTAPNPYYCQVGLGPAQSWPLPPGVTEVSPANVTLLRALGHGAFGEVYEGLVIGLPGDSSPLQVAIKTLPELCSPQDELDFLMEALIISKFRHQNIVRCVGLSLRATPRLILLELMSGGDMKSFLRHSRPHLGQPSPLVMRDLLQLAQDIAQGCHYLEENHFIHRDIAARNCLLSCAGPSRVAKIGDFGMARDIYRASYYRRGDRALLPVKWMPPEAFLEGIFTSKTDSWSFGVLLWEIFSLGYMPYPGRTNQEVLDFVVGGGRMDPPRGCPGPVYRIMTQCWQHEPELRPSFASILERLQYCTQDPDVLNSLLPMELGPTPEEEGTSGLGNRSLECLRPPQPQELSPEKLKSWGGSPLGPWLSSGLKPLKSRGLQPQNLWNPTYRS

Tyrosine-protein kinase JAK1 (Homo sapiens), sequence (P23458 whole entry): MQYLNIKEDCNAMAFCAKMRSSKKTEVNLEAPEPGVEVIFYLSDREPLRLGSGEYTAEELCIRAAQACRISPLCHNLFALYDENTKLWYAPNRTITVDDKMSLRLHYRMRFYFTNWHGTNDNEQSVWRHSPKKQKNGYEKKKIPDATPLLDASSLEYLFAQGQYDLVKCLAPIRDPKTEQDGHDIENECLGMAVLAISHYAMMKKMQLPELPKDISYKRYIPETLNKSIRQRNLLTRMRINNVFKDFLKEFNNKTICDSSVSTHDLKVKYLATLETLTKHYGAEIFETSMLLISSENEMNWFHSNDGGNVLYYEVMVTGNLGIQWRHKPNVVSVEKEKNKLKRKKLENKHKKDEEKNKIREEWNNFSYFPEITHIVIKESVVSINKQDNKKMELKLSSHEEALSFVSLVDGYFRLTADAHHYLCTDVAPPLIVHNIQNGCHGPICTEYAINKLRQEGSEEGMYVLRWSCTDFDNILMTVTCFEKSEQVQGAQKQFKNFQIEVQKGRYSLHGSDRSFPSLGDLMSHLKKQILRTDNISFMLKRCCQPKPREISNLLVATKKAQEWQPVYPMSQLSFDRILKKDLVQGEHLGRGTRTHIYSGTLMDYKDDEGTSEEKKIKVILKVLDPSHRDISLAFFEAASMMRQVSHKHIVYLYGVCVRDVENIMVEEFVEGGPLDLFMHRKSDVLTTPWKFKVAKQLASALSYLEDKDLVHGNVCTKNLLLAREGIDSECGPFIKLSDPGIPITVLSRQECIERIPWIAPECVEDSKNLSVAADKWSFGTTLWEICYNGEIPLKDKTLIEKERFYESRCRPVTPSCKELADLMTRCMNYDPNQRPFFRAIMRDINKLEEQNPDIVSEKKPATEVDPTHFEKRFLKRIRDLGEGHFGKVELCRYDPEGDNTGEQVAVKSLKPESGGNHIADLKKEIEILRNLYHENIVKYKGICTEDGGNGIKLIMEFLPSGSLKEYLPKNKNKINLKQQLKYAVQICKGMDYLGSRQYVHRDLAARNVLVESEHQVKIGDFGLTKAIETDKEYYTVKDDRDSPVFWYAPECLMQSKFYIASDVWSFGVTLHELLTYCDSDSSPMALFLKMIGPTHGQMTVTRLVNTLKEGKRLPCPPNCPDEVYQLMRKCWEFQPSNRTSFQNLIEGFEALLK
Mast/stem cell growth factor receptor Kit (Homo sapiens), sequence (P10721 whole entry): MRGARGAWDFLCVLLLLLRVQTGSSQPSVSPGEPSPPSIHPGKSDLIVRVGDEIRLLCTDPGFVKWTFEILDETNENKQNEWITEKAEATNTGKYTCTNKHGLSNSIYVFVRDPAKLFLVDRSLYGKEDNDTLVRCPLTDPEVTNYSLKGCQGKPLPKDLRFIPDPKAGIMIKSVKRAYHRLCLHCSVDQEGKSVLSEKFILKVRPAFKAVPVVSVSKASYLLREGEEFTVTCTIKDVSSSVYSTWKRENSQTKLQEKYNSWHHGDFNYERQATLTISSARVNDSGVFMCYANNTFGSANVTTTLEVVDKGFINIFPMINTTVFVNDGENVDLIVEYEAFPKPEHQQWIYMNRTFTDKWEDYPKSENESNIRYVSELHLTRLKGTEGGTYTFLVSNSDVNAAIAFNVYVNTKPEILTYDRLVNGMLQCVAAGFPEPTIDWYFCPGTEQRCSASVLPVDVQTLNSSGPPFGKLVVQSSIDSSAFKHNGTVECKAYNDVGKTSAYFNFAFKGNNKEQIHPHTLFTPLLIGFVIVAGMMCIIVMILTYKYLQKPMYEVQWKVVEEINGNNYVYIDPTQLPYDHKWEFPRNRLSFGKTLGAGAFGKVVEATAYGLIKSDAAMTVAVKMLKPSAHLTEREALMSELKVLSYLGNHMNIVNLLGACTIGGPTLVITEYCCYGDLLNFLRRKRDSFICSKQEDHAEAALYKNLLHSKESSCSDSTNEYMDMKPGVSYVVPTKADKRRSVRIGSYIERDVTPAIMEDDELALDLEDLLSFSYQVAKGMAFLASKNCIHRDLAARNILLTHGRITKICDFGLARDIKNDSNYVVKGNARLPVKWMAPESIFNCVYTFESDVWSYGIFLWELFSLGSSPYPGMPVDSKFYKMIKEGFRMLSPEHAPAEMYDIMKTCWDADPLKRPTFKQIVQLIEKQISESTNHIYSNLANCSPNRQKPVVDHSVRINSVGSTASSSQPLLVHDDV
Vascular endothelial growth factor receptor 2 (Homo sapiens), sequence (P35968 whole entry): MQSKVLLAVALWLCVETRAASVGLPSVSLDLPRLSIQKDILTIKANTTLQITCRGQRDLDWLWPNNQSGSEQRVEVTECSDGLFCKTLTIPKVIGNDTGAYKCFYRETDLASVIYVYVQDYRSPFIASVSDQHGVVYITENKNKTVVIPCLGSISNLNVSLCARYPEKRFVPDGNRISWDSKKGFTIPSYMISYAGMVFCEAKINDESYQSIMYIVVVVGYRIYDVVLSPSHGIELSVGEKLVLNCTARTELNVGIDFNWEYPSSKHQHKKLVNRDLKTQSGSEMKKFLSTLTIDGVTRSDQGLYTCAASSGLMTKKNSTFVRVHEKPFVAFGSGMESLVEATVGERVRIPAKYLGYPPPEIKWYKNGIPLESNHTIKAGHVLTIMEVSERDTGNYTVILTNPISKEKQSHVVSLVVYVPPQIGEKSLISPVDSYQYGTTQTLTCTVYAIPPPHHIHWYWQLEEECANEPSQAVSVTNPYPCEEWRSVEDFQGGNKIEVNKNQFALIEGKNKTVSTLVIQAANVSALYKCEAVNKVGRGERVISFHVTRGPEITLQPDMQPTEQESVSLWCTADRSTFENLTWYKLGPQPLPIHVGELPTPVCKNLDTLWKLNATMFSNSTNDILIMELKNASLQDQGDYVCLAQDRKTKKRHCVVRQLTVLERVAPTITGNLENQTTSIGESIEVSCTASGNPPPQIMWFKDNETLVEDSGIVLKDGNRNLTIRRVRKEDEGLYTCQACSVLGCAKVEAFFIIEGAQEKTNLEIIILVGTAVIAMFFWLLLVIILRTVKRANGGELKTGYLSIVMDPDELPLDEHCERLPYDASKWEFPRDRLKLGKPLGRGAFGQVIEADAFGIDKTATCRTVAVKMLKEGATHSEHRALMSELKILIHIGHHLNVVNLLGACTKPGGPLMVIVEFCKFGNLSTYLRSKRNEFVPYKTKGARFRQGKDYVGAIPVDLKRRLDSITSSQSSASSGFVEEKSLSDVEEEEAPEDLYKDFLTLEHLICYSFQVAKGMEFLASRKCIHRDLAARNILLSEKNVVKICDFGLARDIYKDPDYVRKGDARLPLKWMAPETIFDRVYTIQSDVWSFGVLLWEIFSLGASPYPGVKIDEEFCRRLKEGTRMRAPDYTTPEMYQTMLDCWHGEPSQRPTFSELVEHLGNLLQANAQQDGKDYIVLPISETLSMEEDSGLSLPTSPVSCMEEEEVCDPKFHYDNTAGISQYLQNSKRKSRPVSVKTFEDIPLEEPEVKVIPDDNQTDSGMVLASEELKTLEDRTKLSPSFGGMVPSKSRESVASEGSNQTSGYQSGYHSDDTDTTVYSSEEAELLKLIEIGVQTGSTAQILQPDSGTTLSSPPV
Mast/stem cell growth factor receptor Kit (Homo sapiens), P10721 [T670I], sequence (P10721 whole entry T670I): as the sequence (P10721 whole entry) above, with T670I counted along it
Mast/stem cell growth factor receptor Kit (Homo sapiens), P10721 [V560G], sequence (P10721 whole entry V560G): as the sequence (P10721 whole entry) above, with V560G counted along it
Mast/stem cell growth factor receptor Kit (Homo sapiens), P10721 [D816V], sequence (P10721 whole entry D816V): as the sequence (P10721 whole entry) above, with D816V counted along it
Tyrosine-protein kinase Lck (Homo sapiens), sequence (P06239 2-509 limits assumed): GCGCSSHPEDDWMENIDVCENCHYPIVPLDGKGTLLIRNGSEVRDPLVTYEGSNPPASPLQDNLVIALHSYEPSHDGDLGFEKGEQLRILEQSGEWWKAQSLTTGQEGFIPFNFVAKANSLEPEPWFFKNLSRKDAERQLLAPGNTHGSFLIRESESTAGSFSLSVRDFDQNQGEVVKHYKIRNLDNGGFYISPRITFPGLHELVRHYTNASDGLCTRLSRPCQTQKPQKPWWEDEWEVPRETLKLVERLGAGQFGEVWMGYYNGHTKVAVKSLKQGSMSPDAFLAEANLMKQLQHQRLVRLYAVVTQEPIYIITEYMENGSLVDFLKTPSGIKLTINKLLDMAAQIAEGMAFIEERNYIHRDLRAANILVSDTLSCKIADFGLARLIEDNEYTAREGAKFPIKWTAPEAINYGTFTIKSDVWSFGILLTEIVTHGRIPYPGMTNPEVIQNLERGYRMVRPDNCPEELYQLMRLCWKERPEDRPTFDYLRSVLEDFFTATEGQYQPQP

Structure (SMILES)	inhibition [1] [%]	inhibition [2] [%]	inhibition [3] [%]	inhibition [4] [%]	inhibition [5] [%]	inhibition [6] [%]	inhibition [7] [%]	inhibition [8] [%]	inhibition [9] [%]	inhibition [10] [%]	inhibition [11] [%]	inhibition [12] [%]	inhibition [13] [%]	inhibition [14] [%]	inhibition [15] [%]	inhibition [16] [%]	inhibition [17] [%]	inhibition [18] [%]	inhibition [19] [%]	inhibition [20] [%]
Fc1ccc(-c2ncn(C3CCNCC3)c2-c2ccnc(Oc3ccc(Oc4ccccc4)cc3)n2)cc1	2.41	1.18	1.84	2.34	3.84	1.04	0.1	2.97	10.7	2.94	6.51	2.38	2.59	1.59	1.82	-2.65	-3.42	4.01	4.76	3.78
c1ccc(-c2n[nH]cc2-c2ccnc(-c3ccc(OCCN4CCOCC4)cc3)c2)nc1	3.99	6.98	4.5	0.47	-0.22	6.96	5.88	13.7	60.8	0.56	2.31	-0.77	8.41	-3	-2.32	7.8	10.4	1.7	9.5	-0.05
Cc1ccc(C(=O)NC2CCC2)cc1-c1ccc(C(=O)NCC2CC2)cc1	1.48	0.07	0.59	0.91	0.54	-1.22	1.06	3.33	3.21	2.49	2.43	1.7	1.73	2.13	-0.64	-2.14	2.11	1.6	2.51	2.34
Cc1ccc(NC(=O)c2ccoc2)cc1-c1ccc(C(=O)NCC2CC2)cc1	1.05	1	2.95	0	-1.25	-1.84	-0.47	15.3	62	1.57	0.22	3.87	3.1	1.06	1.82	0.04	-1.21	2.02	3.87	2.79
CCc1nccc2c1nc(-c1nonc1N)n2CC	1.25	0.52	-2.63	3.71	2.91	0	0.61	5.64	17.7	0.21	0.89	0.61	-2.34	-0.13	-2.18	3.98	0.88	0.67	6.3	6.17
CCN(CC)Cc1ccc(Nc2nccc(-c3cnn4ncccc34)n2)cc1	-0.21	4.71	4.83	6.24	20.9	-3.13	14.2	7.19	39.1	64.8	93.1	1.8	4.13	19.4	80.9	8.63	61.5	1.35	15.3	4.48
O=C(NCC1CC1)c1ccc(-c2cccc(C(=O)NC3CC3)c2)cc1	2.71	0.26	-6.93	1.73	0.94	-0.66	0.07	5.99	8.55	1.06	3.45	2.24	-0.44	3.77	-2.45	3.49	5.84	1.74	4.51	1.6
NC(=O)c1cc(-c2ccc(F)cc2)cc(-c2ccncc2)c1N	-0.8	3.49	12.2	1.44	1.06	-0.87	-2.1	6	6.66	11.9	46.7	2.24	4.8	4.07	8.15	-2.86	1.74	2.03	7.42	3.88
NC(=O)c1cc(-c2ccncc2)cc(-c2ccccc2)c1N	1.74	6.03	4.31	2.14	1.86	-1.25	-1.1	3.91	10.7	23	75.5	6.4	6.94	3.99	4.83	2.91	25.1	7.95	41.6	5.44
CN(C)CCOc1ccc(-c2cc(-c3ccc4c(c3)CCC4=NO)c(-c3ccncc3)o2)cc1	0.28	1.5	0.68	0.4	-1.64	-0.61	1.8	-0.68	0.23	-2.06	1.55	-1.77	-0.88	0.11	0.36	1.5	3.34	2.65	24.9	-0.5
COc1ccc2cc(-c3c(-c4ccncc4)nc(-c4ccc(S(C)(=O)=O)cc4C)n3C)ccc2c1	1.36	5.05	11.1	1.62	1.45	-0.96	-0.93	10.7	47.8	5.09	4.85	1.65	4.38	2.6	4.5	1.82	-0.08	1.82	8.97	3.22
NS(=O)(=O)c1ccc(Nc2cc(-c3ccc(O)c(F)c3)n[nH]2)cc1	12.4	-7.43	6.94	-0.13	-0.37	0.11	8.25	4.49	35.3	20.9	86.4	-3.97	-1.47	-0.5	20.2	8.78	55.9	-0.68	7.91	-0.58
